Most compounds without a hit are left out; they make up all but 2.3% or so of the library.
HTR1E antagonist – blocks the human 5-HT1E serotonin receptor; AID 571; 65,000 tested, 0.99% active; inhibition, % at 6 µM; P28566; CHO 5-HT1E Ga15 NFAT-bla reporter, FRET, antagonist;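 active means inhibition above a set limit, the mean inhibition across every tested compound plus 3 SD, cut at about 29% in these data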;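 further: signal is the 460 over 535 nm emission ratio of beta-lactamase substrate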
Target sequence (P28566 whole entry, looked up): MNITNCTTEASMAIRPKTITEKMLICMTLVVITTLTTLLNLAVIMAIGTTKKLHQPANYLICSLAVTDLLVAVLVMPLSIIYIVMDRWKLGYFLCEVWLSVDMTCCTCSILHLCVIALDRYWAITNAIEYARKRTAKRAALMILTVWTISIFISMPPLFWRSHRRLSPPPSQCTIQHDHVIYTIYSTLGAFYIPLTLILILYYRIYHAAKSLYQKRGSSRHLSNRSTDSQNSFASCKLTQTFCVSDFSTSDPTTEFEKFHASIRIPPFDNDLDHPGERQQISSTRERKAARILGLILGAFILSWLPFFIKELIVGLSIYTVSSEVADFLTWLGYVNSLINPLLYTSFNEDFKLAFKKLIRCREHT
5HT1E ag – agonists of human 5-HT1E serotonin receptor; P28566; activation, % at 6 µM; CHO 5-HT1E Ga15 NFAT-bla reporter, FRET; 0% DMSO wells, 100% control agonist wells; 65,000 tested, 0.69% active;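 active means activation above a set limit, the screen-wide mean activation plus 3 SD, cut at about 8.5% in these data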
mHtt clearance – compounds clearing mutant huntingtin protein; HeLa Exon1htt(103Q)mCFP, aggregate imaging; zero = plate's median compound well; inhibition, % at 1.5 µM; 47,000 tested, 0.42% active; AID 853;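 active means inhibition of aggregate fluorescence above about 70%, also judged a hit by eye on the cell image, limit read from the data, passing the limit was not always enough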;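 further: cells exposed to compound for three days before fixation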
5HT1a antag – antagonists of human 5-HT1a serotonin receptor | inhibition, % at 10 µM | AID 612 | CHO 5-HT1a Ga15 NFAT-bla reporter, antagonist mode | P08908 | 62,000 tested, 0.68% active;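 active means inhibition above the mean of all tested compounds plus 3 SD, cut at about 43% in these data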;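 further: receptor stimulated by 5-CT agonist at 100 nM near EC80; beta-lactamase reporter measured by ratiometric fluorescence of a cleavable substrate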
5HT1a ag – 5-HT1a (human) receptor agonism. CHO 5-HT1a Ga15 NFAT-bla reporter, FRET ratio; 0% basal, 100% maximal reference agonist. 65,000 tested, 0.56% active. activation, % at 10 µM;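 active means activation above the screen-wide mean activation plus 3 SD, cut at about 19% in these data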
Numbers stand for hits.

CNc1nc(SCc2ccc(C)cc2)nc2c1CCCC2 was read as mHtt clearance inactive.
`Cc1ccc(S(=O)(=O)c2nc(-c3ccccc3)oc2NCc2cccnc2)cc1` gave HTR1E antagonist inactive, 5HT1E ag 48, 5HT1a antag inactive and 5HT1a ag inactive.
Screening O=C(Cn1cc2c(n1)CCCC2)Nc1cc(-c2cccc(Cl)c2)no1 returned HTR1E antagonist inactive, 5HT1E ag inactive, 5HT1a antag inactive and 5HT1a ag inactive.
`COc1ccc(CC(C)N2CCN(c3ccccc3OC)CC2)cc1OC` (stereo unspecified) gave HTR1E antagonist inactive, 5HT1E ag inactive, 5HT1a antag 98 and 5HT1a ag inactive.
CCc1nn(C(C)C(=O)NCCN2CCN(c3cccc(C)c3C)CC2)c(=O)c2cc3occc3n12 (stereo unspecified) was read as HTR1E antagonist inactive, 5HT1E ag 62, 5HT1a antag inactive and 5HT1a ag inactive.
Screening N#CC1=C(N)c2ccccc2CC12CCCCC2 returned mHtt clearance inactive.
Screening CCOc1nnc(C)c2c(C)n(-c3ccc(Cl)cc3)nc12 returned mHtt clearance 74.
CCN(CC)CCCCOc1ccccc1OC was read as HTR1E antagonist inactive, 5HT1E ag 10, 5HT1a antag inactive and 5HT1a ag inactive.
`CCOC(=O)c1cccc(NC(=O)CSc2nc3cccnc3n2C)c1` gave HTR1E antagonist inactive, 5HT1E ag inactive, mHtt clearance inactive, 5HT1a antag inactive and 5HT1a ag inactive.
For CSc1nc2ccc(NC(=O)C3CCCO3)cc2s1 (stereo unspecified) the results were HTR1E antagonist inactive, 5HT1E ag 52.3, 5HT1a antag inactive and 5HT1a ag inactive.
For S=c1[nH]nc(COc2ccc3c(c2)OCO3)n1-c1ccccc1 the results were HTR1E antagonist inactive, 5HT1E ag 28, mHtt clearance inactive, 5HT1a antag inactive and 5HT1a ag inactive.
CCOC(=O)Cc1cnc(NC(=O)NC(C(=O)OCC)(c2ccccc2)C(F)(F)F)s1 (stereo unspecified) was read as HTR1E antagonist inactive, 5HT1E ag inactive, mHtt clearance inactive, 5HT1a antag inactive and 5HT1a ag inactive.
CC(=O)Nc1cccc(-c2nnc(SCc3ccccc3C#N)n2C)c1 was read as HTR1E antagonist inactive, 5HT1E ag inactive, 5HT1a antag inactive and 5HT1a ag inactive.
`CCOC(=O)c1[nH]c2ccc(OC)cc2c1NC(=O)CN1CCN(c2ccccn2)CC1` gave HTR1E antagonist inactive, 5HT1E ag inactive and 5HT1a ag 28.6.
For CCOC(=O)C1=C(Cn2cnc3ccccc32)NC(=O)NC1c1cc(C)ccc1C (stereo unspecified) the results were HTR1E antagonist inactive, 5HT1E ag inactive, 5HT1a antag inactive and 5HT1a ag inactive.
Screening O=C(O)C1CSCN1S(=O)(=O)c1cccc2nsnc12 (stereo unspecified) returned HTR1E antagonist inactive, 5HT1E ag 9.7 and 5HT1a ag inactive.
Screening COc1ccccc1N1CCN(CC(O)COc2ccc3c(C)cc(=O)oc3c2)CC1 (stereo unspecified) returned HTR1E antagonist inactive, 5HT1E ag inactive, 5HT1a antag 88 and 5HT1a ag inactive.
Screening O=C(c1ccco1)N1CCN(/C(=N/S(=O)(=O)c2cccs2)c2ccccc2Cl)CC1 returned HTR1E antagonist inactive, 5HT1E ag inactive, 5HT1a antag inactive and 5HT1a ag 29.
Screening COc1cc(-c2nn3c(Cc4ccccc4)nnc3s2)cc(OC)c1OC returned HTR1E antagonist 31, 5HT1E ag inactive, mHtt clearance inactive, 5HT1a antag inactive and 5HT1a ag inactive.
Screening COc1ccccc1-c1n[nH]c(=S)n1-c1ccccc1 returned HTR1E antagonist inactive, 5HT1E ag inactive, mHtt clearance inactive, 5HT1a antag inactive and 5HT1a ag inactive.
Screening COc1ccccc1C(=O)Nc1ccc(C(=O)O)cc1 returned HTR1E antagonist inactive, 5HT1E ag inactive, mHtt clearance inactive, 5HT1a antag inactive and 5HT1a ag 74.
Screening Cc1ccc(NS(=O)(=O)c2ccc(OCC(=O)Nc3cccc([N+](=O)[O-])c3)c(C)c2)cc1 returned mHtt clearance inactive.
For O=C(NC1CCCCC1)C(c1ccco1)N(Cc1cccnc1)C(=O)C1COc2ccccc2O1 (stereo unspecified) the results were HTR1E antagonist inactive, 5HT1E ag inactive, 5HT1a antag inactive and 5HT1a ag inactive.
Screening COC(=O)c1ccc(Oc2cc(C)nc(-n3nc(C)cc3C)n2)cc1 returned HTR1E antagonist 90, 5HT1E ag inactive, mHtt clearance inactive, 5HT1a antag 65 and 5HT1a ag inactive.
For OCC(O)CN1CCN(c2ccccc2)CC1 (stereo unspecified) the results were HTR1E antagonist inactive, 5HT1E ag inactive and 5HT1a ag inactive.
For CCCC(C(=O)NC1CCCC1)N(C(=O)Cn1nnc(-c2ccc(C)o2)n1)c1ccccc1OC (stereo unspecified) the results were HTR1E antagonist inactive, 5HT1E ag inactive, 5HT1a antag inactive and 5HT1a ag inactive.
For Cc1cc(=O)oc2cc(OCC(=O)N3c4ccccc4CC3C)ccc12 (stereo unspecified) the results were HTR1E antagonist 33, 5HT1E ag inactive, mHtt clearance inconclusive, 5HT1a antag inactive and 5HT1a ag inactive.
For CC(C)[C@H](NC(=O)OC(C)(C)C)c1nnc(SCC(=O)Nc2ccc(Br)cc2)o1 the results were HTR1E antagonist inactive, 5HT1E ag inactive, mHtt clearance inactive, 5HT1a antag inactive and 5HT1a ag inactive.
COc1ccc2c(c1)sc1nc(-c3ccccc3)cn12 was read as HTR1E antagonist 75, 5HT1E ag inactive, 5HT1a antag 65 and 5HT1a ag inactive.
For CCOC(=O)C1=C(N)OC2=C(C(=O)CCC2)C1c1ccc(C)s1 (stereo unspecified) the results were HTR1E antagonist inactive, 5HT1E ag inactive, 5HT1a antag inactive and 5HT1a ag inactive.
Screening COc1cccc(-c2nn(C)c3sc(C(=O)Nc4ccc5c(c4)OCCO5)cc23)c1 returned HTR1E antagonist inactive, 5HT1E ag inactive, 5HT1a antag inactive and 5HT1a ag inactive.
Screening COc1ccccc1Oc1c(C)oc2cc(OC(=O)c3ccco3)ccc2c1=O returned HTR1E antagonist inactive, 5HT1E ag inactive, mHtt clearance inactive, 5HT1a antag inactive and 5HT1a ag inactive.
Screening COc1ccccc1N1CCN(Cc2cccc(OC)c2OC)CC1 returned HTR1E antagonist inactive, 5HT1E ag inactive, 5HT1a antag inactive and 5HT1a ag inactive.
C=CCc1ccccc1OCC(O)CN1CCN(c2ccc(OC)cc2)CC1 (stereo unspecified) was read as HTR1E antagonist inactive, 5HT1E ag inactive, mHtt clearance inactive, 5HT1a antag 81 and 5HT1a ag inactive.
Screening COC(=O)CN(c1ccc(OC)cc1)S(=O)(=O)c1ccc(OC)c(OC)c1 returned HTR1E antagonist inactive, 5HT1E ag inactive, mHtt clearance inactive, 5HT1a antag inactive and 5HT1a ag 20.
`CCc1cccc(Nc2cc(C)nc3ncnn23)c1` gave HTR1E antagonist inactive, 5HT1E ag inactive, 5HT1a antag inactive and 5HT1a ag inactive.
